Bioassay records (PubChem)
USP8 inh: inhibitors of human USP8 deubiquitinase; P40818; purified USP8, Ub-rhodamine cleavage fluorescence, 30 min; inhibition, % at 20 µM; 47,000 compounds, 4.2% hits
Target sequence (P40818 whole entry, looked up): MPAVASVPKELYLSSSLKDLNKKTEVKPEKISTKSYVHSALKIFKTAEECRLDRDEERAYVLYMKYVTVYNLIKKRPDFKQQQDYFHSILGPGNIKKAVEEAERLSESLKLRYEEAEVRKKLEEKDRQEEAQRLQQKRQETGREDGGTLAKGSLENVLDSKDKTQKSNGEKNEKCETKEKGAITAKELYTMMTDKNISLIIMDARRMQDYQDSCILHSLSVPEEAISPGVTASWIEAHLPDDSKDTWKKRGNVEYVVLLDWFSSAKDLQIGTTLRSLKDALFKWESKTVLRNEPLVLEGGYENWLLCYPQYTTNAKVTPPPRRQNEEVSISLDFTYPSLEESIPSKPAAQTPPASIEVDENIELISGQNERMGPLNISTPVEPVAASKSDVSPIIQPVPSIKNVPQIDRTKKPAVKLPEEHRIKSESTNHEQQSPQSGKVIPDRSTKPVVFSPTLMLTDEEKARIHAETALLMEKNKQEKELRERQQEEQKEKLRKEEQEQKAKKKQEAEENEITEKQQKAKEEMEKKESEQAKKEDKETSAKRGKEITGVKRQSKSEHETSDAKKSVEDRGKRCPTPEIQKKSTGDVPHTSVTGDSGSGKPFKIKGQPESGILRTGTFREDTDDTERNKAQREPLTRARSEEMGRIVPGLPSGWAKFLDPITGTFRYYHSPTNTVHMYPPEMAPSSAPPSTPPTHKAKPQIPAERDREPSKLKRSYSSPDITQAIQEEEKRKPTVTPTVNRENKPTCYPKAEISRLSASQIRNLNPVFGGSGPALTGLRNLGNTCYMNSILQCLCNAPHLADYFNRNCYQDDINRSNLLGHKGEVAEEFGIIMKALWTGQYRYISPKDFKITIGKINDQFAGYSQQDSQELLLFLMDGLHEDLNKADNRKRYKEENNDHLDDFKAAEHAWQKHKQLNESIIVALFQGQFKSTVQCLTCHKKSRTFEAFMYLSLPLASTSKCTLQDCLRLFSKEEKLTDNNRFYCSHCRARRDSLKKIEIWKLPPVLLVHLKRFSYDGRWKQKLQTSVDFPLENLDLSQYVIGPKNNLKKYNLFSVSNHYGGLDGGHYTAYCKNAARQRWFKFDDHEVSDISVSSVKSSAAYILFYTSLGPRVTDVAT
USP17 inh: blocks human USP17 ubiquitin-rhodamine cleavage | A8MUK1 | purified USP17, Ub-rhodamine cleavage fluorescence, 3 h | inhibition, % at 50 µM | 47,000 compounds, 6.5% hits
USP30 block: blocks human USP30 ubiquitin-rhodamine cleavage; Q70CQ3; purified USP30, Ub-rhodamine cleavage fluorescence; inhibition, % at 25 µM; 47,000 compounds, 5.3% hits; AID 1645860
Numbers stand for hits; – = inactive; · = no result given. In the library only some 12% were active in any assay of this set; here they are far more common. No stated cut-off is given here; in the data, active means inhibition above about 30%; inactive means the rest.

SMILES	USP8 inh	USP17 inh	USP30 block
O=C(CC(c1cccc(F)c1)n1cccc1)Nc1ccc2c(c1)OCO2 (stereo unspecified)	45	–	–
O=C(NC1CCCC1)C1CCC(Cn2c(=O)c3ccccc3n(Cc3cccc([N+](=O)[O-])c3)c2=O)CC1 (stereo unspecified)	–	–	–
Cc1ccc(-c2nc(C)sc2C2=C(c3ccc(Cl)cc3)COC2=O)cc1	–	–	–
COc1cccc(NC(=O)Cn2cc(C(=O)C3CC3)c3ccccc32)c1	–	53.1	69.2
COc1ccccc1-c1noc2ncnc(N(Cc3ccco3)CC3CCCO3)c12 (stereo unspecified)	–	–	36
O=C(CNc1ncnc2sc(-c3ccccc3)cc12)Nc1ccc(F)c(F)c1	–	–	–
CCN1C(=O)C2(c3ccccc31)N1CC3(C)CN2CC(C)(C1)C3=O (stereo unspecified)	–	–	–
Cn1cc(C2c3ccccc3C(=O)N2CC(=O)Nc2ccccc2)c2ccccc21 (stereo unspecified)	–	–	–
O=C(Cn1cnc(-c2noc(-c3ccc(F)cc3)n2)c1)NC1CCCCC1	52	–	–
COc1ccc2c(c1)C[C@@H](c1cccnc1)N[C@H]2c1ccccn1	–	–	–
Cn1c(N2CCCC(C(=O)NC3CCN(Cc4ccccc4)CC3)C2)cc(=O)n(C)c1=O (stereo unspecified)	–	–	–
Cc1cc(=O)oc2cc(OCC(=O)Nc3cccc(Cl)c3)ccc12	–	–	–
COc1cccc(/C=C/C(=O)Nc2ccc(N3CCOCC3)cc2)c1OC	–	30.4	–
Cc1ccc(Nc2nc(NCCN3CCOCC3)nc3c2cnn3C)cc1	–	–	–
Cc1ccc(C(=O)NCC2COCCO2)cc1NC(=O)c1nsc2ccccc12 (stereo unspecified)	–	–	–
COC(=O)c1cc(NC(=O)COc2ccccc2F)ccc1N1CCOCC1	–	–	–
CCOc1ccc(NC(=O)c2cc(-c3ccc(OC)c(OC)c3)nc3ccccc23)cc1	–	–	–
CCOC(=O)c1ccc(NC(=O)CSc2nnc(CNC(=O)c3ccc(OC)cc3)o2)cc1	–	33	35
CCn1c(SCC(=O)Nc2ccc(C(C)=O)cc2)nnc1-c1c[nH]c2ccccc12	–	–	–
O=C(Nc1nc(C(=O)N2CCc3ccccc3C2)co1)c1ccco1	–	–	–
C=Cc1ccc(Cn2cc(S(=O)(=O)N3CCOCC3)ccc2=O)cc1	–	56.9	–
CN(CC(=O)Nc1cccc(F)c1)Cc1nc2ccccc2c(=O)[nH]1	–	–	·
Cc1nc(C(=O)NC2(O)C(=O)c3ccccc3C2=O)cs1	72	94	35
CC(C(=O)Nc1ccc(F)c(F)c1)N(c1ccc(Oc2ccccc2)cc1)S(C)(=O)=O (stereo unspecified)	–	–	–
Cc1[nH]c2ccccc2c1C(=O)COc1ccc([N+](=O)[O-])cc1Cl	–	–	–
SMILES	USP8 inh	USP17 inh	USP30 block
CC(C)OCCCN1C(=O)C2C(C(=O)Nc3ccc(Oc4ccccc4)cc3)C3C=CC2(O3)C1C(=O)NC1CCCCC1 (stereo unspecified)	–	51	–
Cc1c(C)c2ccc(OCC(=O)N3CCC(Cc4ccccc4)CC3)cc2oc1=O	–	–	47.7
CCC(=O)N1CC(C(=O)Nc2ccc(F)cc2)C2(CCOCC2)C1 (stereo unspecified)	–	–	–
Cc1ccc(Cl)cc1-n1ncc2c(NCc3ccco3)ncnc21	–	–	–
O=C1N[C@@H]2CN(S(=O)(=O)c3ccc4ccccc4c3)CC[C@H]2CO1	–	–	–
COc1ccccc1-c1noc(Cn2cnc3c(nnn3Cc3ccc(F)cc3)c2=O)n1	–	–	–
CC(=O)N1CCCC2(Cc3ccccc3CN2S(=O)(=O)c2ccccc2)C1 (stereo unspecified)	–	–	–
CC(C)C(Nc1ccc(C(F)(F)F)cc1Cl)C(=O)Nc1nc2ccccc2[nH]1 (stereo unspecified)	–	40	37
CC(=O)c1ccc(C(=O)N2CCN(c3ccnc(N(C)CCc4ccccc4)n3)CC2)cc1	–	–	–
COc1ccccc1NC(=O)c1cc(S(=O)(=O)N2CCCc3ccccc32)ccc1F	–	42.9	–
Cn1ccc(-c2cc(C(=O)NCc3ccncc3)c3ccccn23)n1	–	–	–
O=C(CSc1nc2ccccc2[nH]1)N1CCN(S(=O)(=O)/C=C/c2ccccc2)CC1	–	36	31
CN(C)c1cc(C(=O)NCCN2CCOCC2)nc2ccnn12	–	–	–
Cc1nc(C)n(CC2CCCN2Cc2csc(-c3ccco3)n2)n1 (stereo unspecified)	–	·	–
CN(C)c1ccc(-c2noc(C(=O)NCc3ccccn3)n2)cc1	–	45	–
CNc1cncc(C2CCCN2C(=O)c2ccc3c(c2)OCCO3)n1 (stereo unspecified)	–	–	–
CCCCc1nc2sc3c(NCCCO)ncnc3c2c2c1COC(C)(C)C2	–	46.4	–
Cc1ccc(C(=O)N2CCc3cc(-c4nc(NC(=O)CN5CCCC5)sc4C)ccc32)cc1	–	–	–
C[C@]12C(=O)N(c3ccc(C(=O)NCc4ccccc4)cc3)C(=O)N1CCc1c2[nH]c2ccccc12	–	–	–
CCCCn1cc(OC(=O)c2ccc(F)cc2)c2c1nc(-c1ccc(F)cc1)n1c3ccccc3nc21	–	–	–
COc1ccc(S(=O)(=O)N2CCC[C@@H](Cn3nnc(-c4ccncc4)n3)C2)cc1	–	–	–
COc1cc(-c2nc3c(c(=O)c4ccccc4n3C)c(=O)n2Cc2ccco2)cc(OC)c1OC	–	–	–
Cc1cc(F)ccc1NC(=O)Cc1c(C)nc2c(-c3ccccc3)c(C)nn2c1C	–	–	–
Cc1cccc(Cn2cc(S(=O)(=O)N3CCOCC3)ccc2=O)c1	–	–	–
COc1ccc(S(=O)(=O)N(CC(=O)NCc2ccco2)c2ccc(C)cc2)cc1	30	–	–
SMILES	USP8 inh	USP17 inh	USP30 block
Cc1cccc(C(=O)N2CCc3cc(-c4nc(NC(=O)CN5CCc6ccccc6C5)sc4C)ccc32)c1	79.0	66.4	–
C/C=C/C1=CC(=O)C(O)C1O (stereo unspecified)	–	–	–
CCOc1ccccc1NC(=O)CN1C(=O)c2cccc3cccc1c23	67.5	–	–
O=C(CN1CCCc2ccccc21)Nc1ccc2c(c1)OCCO2	–	–	–
COCCn1c(C)cc(C(=O)c2sc(-c3c(N)n(C)c(=O)n(C)c3=O)nc2-c2ccccc2)c1C	–	34.9	–
O=C(COc1ccc2c3c(c(=O)oc2c1)CCC3)Nc1ccccc1N1CCOCC1	–	–	–
C[C@]12C(=O)N(c3ccccc3C(=O)NCCc3ccc(F)cc3)C(=O)N1CCc1c2[nH]c2ccccc12	–	·	–
Cc1ccccc1C(=O)Nc1cccc(-n2cnnn2)c1C	–	–	–
COc1ccc(Cl)cc1Nc1nc(CN2CCOCC2)nc2sc3c(c12)CCC3	–	–	–
COc1ccc2[nH]cc(CCN=C(NC(=O)c3ccccc3)Nc3nc(C)cc(C)n3)c2c1	–	–	–
Cc1ccc(NC(=O)Nc2ccc(C)n(CC(=O)Nc3cccc(C)c3)c2=O)cc1	93.8	–	–
COc1c(O)c2c(=O)cc3c4c5c(cc(=O)c6c(O)c(OC)c(C[C@H](C)O)c(c(c1C[C@H](C)O)c24)c65)OCO3	–	–	–
COc1ccc(S(=O)(=O)N(Cc2ccccc2)c2ccccc2C(=O)Nc2ccc(S(=O)(=O)Nc3cc(C)ccc3OC)cc2)cc1	–	–	–
COc1c([C@H](CC(C)C)OC(C)=O)ccc2c1C(=O)OCc1cc(C)cc(O)c1O2	–	–	–
CCN(CC)c1ccc(C(=O)CN2CCC(S(=O)(=O)c3ccc(C)cc3)CC2)cc1	–	–	–
CCCCCCCCCc1cc(OC(=O)c2c(CCCCCCCCC)cc(O)cc2O[C@@H]2O[C@H](CO)[C@@H](O)[C@H](O)[C@H]2O)cc(O)c1C(=O)O	95	100	104
COc1ccccc1-c1noc2ncnc(NCc3ccco3)c12	–	–	–
Cc1ccc(C(=O)c2cn(CC(=O)Nc3ccccc3)c3ccc(C)cc3c2=O)cc1	62	53	–
CCN(c1ccccc1)S(=O)(=O)c1ccc(C(=O)Nc2cccc(NC(C)=O)c2)cc1	–	–	–
